This note sets out measurements from the supplement of paper PMC7156485.

Structures are written as SMILES. ± gives the standard deviation of the averaged measurements.

Conditions in all cases: concentration: 10 µM; 24 h
Test [1] deals with HCC1569. Kind of test: cell number relative to DMSO (% of DMSO); higher = more cells (less growth inhibition / toxicity). In a few lines: (§1)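 Cells were seeded at 800 per well in 384-well plates with RPMI containing 10% FBS; both HCC1569 and TDF lines were used. Compounds were added at 10 µM for 24 h at 37 °C, in triplicate, before fixation in 3.7% formaldehyde and staining with a rabbit anti-H1.0 antibody, an AlexaFluor 647 secondary and DAPI. H1.0 nuclear intensity or cell number is reported as percent of the plate control using the median of replicates, and HCC1569 values were smoothed for positional effects.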

Test [2] concerns TDF. The test is described as above. The method in brief: as §1
The test system of test [3] is TDF. Kind of test: H1.0 immunofluorescence intensity relative to DMSO (% of DMSO); higher = stronger H1.0 induction, active = 120 or more. The method in brief:
as §1

The subject of test [4] is HCC1569. The experiment in a line: H1.0 immunofluorescence intensity relative to DMSO (% of DMSO); higher = stronger H1.0 induction, active = 140 or more. The method in brief:
as §1
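For H1.0 immunofluorescence intensity relative to DMSO in this document: TDF is a line of transformed human dermal fibroblasts of mesenchymal origin.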
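For cell number relative to DMSO in this document: TDF denotes transformed human dermal fibroblasts of mesenchymal origin.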

Turning to `CSc1ccc(/C=C2/C(C)=C(CC(=O)O)c3cc(F)ccc32)cc1`, the cell number in the test with HCC1569 [1] came to 103; in the test with TDF [2], 105. Besides, the H1.0 immunofluorescence intensity is 99.8 (inactive) in the test with TDF [3] and 102 (inactive) in the test with HCC1569 [4].
On to `C=C1C(=CC=C2CCCC3(C)C2CCC3C(C)CCCC(C)(C)O)CC(O)CC1O` (configuration not stated) [1,25-Dihydroxyvitamin D3], for which the cell number worked out at 104 with HCC1569 [1] and 106 in the test with TDF [2]. For the same compound, the H1.0 immunofluorescence intensity was 95.2 (inactive) with TDF [3] and 98.6 (inactive) in the test with HCC1569 [4].
Turning to `CCCS(=O)(=O)Nc1ccc(F)c(C(=O)c2c[nH]c3ncc(Cl)cc23)c1F`, the cell number is 96.8 in the test with HCC1569 [1] and 92.9 in the test with TDF [2]. Besides, the values for the H1.0 immunofluorescence intensity in the test on TDF [3] and in the test with HCC1569 [4] were 105 (inactive) and 111 (inactive), respectively.
For `Br.CN1C2CCC1CC(OC(=O)C(O)c1ccccc1)C2` (racemic) [DL-Homatropine hydrobromide], the cell number in the test with HCC1569 [1] stood at 106; in the test on TDF [2] it was 109. Also, the values for the H1.0 immunofluorescence intensity in the test with TDF [3] and with HCC1569 [4] were 91.5 (inactive) and 85.8 (inactive), respectively.
Regarding `CC(C)c1[nH]n(-c2c(Cl)cccc2Cl)c2nc(Cc3ccc(OCCO)cc3)nc(=O)c1-2` [Cdk/Crk Inhibitor], the cell number with HCC1569 [1] was 55; in the test on TDF [2] it was 26.7. Also, the H1.0 immunofluorescence intensity in the test on TDF [3] was 131 (active); in the test with HCC1569 [4], 143 (active).
Turning to `C=CC1CN2CCC1CC2C(O)c1ccnc2ccc(OC)cc12.Cl.O.O` (configuration not stated), the cell number is 99.036 ± 0.095 in the test with HCC1569 [1] and 99.4 ± 3.1 in the test with TDF [2]. Further, the H1.0 immunofluorescence intensity in the test on TDF [3] was 98.1 (inactive); with HCC1569 [4], 92.6 (inactive).
For `CN(C)CC(C)(C)CNc1nn2c(-c3ccccc3)nnc2cc1C1CCC1` the same measures were 101, 103, 99.9 (inactive) and 92.2 (inactive).
For `CCCCCC(O)C=CC1C(O)CC(O)C1CC=CCCCC(=O)O` (configuration not stated) [Dinoprost] the same measures were 100, 106, 93.2 (inactive) and 109 (inactive).
For `CCNC(=O)C1OC(n2cnc3c(N)nc(NCCc4ccc(CCC(=O)O)cc4)nc32)C(O)C1O.Cl` (configuration not stated) the same measures were 118, 96, 103 (inactive) and 102 (inactive).
Consider `Cc1cccc(-c2nn(C(=S)Nc3ccccc3)cc2-c2ccnc3ccccc23)n1`, for which the cell number in the test with HCC1569 [1] stood at 98.7; in the test on TDF [2] it was 97.7. The H1.0 immunofluorescence intensity in the test on TDF [3] was 82.2 (inactive); in the test with HCC1569 [4], 134 (inactive).
For the compound `CN(C)CCC=C1c2ccccc2CCc2ccccc21.Cl` [Amitriptyline hydrochloride], the cell number in the test with HCC1569 [1] and with TDF [2] was 100 throughout. Besides, the H1.0 immunofluorescence intensity in the test on TDF [3] is 104 (inactive); in the test with HCC1569 [4] it was 94.1 (inactive).
On to `CCn1cc(C(=O)O)c(=O)c2ccc(C)nc21` [Nalidixic acid], for which the cell number with HCC1569 [1] stood at 102; in the test on TDF [2], 98.7. The H1.0 immunofluorescence intensity is 91.1 (inactive) in the test on TDF [3] and 86.1 (inactive) in the test with HCC1569 [4].
Turning to `CC(C)n1cnc2c(NCc3ccccc3)nc(NCCO)nc21` [N9-Isopropylolomoucine], the cell number came out at 46 with HCC1569 [1] and 105 in the test on TDF [2]. Moreover, the H1.0 immunofluorescence intensity is 95 (inactive) in the test with TDF [3] and 314 (active) in the test on HCC1569 [4].
Take `NC(Cc1ccc(Cl)cc1)C(=O)O` (racemic): the figures for the cell number in the test on HCC1569 [1] and in the test with TDF [2] were 101 and 106, respectively. In addition, the H1.0 immunofluorescence intensity in the test on TDF [3] was 88.6 (inactive); in the test with HCC1569 [4], 87.6 (inactive).
For `COc1c(O)c2c(=O)cc(OC)c3c4c(OC)cc(=O)c5c(O)c(OC)c6c(c(c1CC(C)(O)C6C(C)=O)c23)c54` (configuration not stated) [Hypocrellin A], in that order: 75.8, 67.1, 97.2 (inactive) and 108 (inactive).
With `CC1(C)SC2C(NC(=O)C(N)c3ccc(O)cc3)C(=O)N2C1C(=O)O` (configuration not stated) [Amoxicillin], the cell number in the test with HCC1569 [1] is 107; in the test on TDF [2] it was 103. For the same compound, the H1.0 immunofluorescence intensity was 105 (inactive) with TDF [3] and 104 (inactive) in the test on HCC1569 [4].
As to `O=C(CCCCCCc1ccccc1)c1ncc(-c2ccccn2)o1` [7-phenyl-1-[5-(2-pyridinyl)-1,3-oxazol-2-yl]-1-heptanone], the cell number with HCC1569 [1] and with TDF [2] was 104 in each case. The H1.0 immunofluorescence intensity in the test on TDF [3] was 98.3 (inactive); in the test with HCC1569 [4], 107 (inactive).
With `CCCCCC(O)C=CC1C(O)CC(O)C1CC=CCCCC(=O)O` (configuration not stated) [9b,11a Prostaglandin F2], the cell number is 100 in the test on HCC1569 [1] and 98 in the test with TDF [2]. Moreover, the H1.0 immunofluorescence intensity in the test on TDF [3] was 93.3 (inactive); in the test on HCC1569 [4] it was 97.5 (inactive).
For `Cl.NCCNC(=O)c1ccc(Cl)cc1` [Ro 16-6491 hydrochloride] the same measures were 100, 102, 94.8 (inactive) and 107 (inactive).
For `CCCCCC(O)C=CC1OC(O)CC(O)C1CC=CCCCC(=O)O` (configuration not stated) [Thromboxane B2], the cell number in the test with HCC1569 [1] was found to be 96.2; in the test with TDF [2] it was 95.2. In addition, the H1.0 immunofluorescence intensity is 102 (inactive) in the test with TDF [3] and 97.9 (inactive) in the test with HCC1569 [4].
On to `COc1ccccc1N1CCN(CCCCNS(=O)(=O)c2cccc3c(N(C)C)cccc23)CC1.O=C(O)C=CC(=O)O` [Cortexolone maleate], for which the cell number was determined as 85.1 with HCC1569 [1] and 99.8 in the test on TDF [2]. Further, the results for the H1.0 immunofluorescence intensity in the test on TDF [3] and with HCC1569 [4] were 117 (inactive) and 131 (inactive), respectively.
Regarding `Cl.O=C(CCCN1CCC(O)(c2cccc(C(F)(F)F)c2)CC1)c1ccc(F)cc1` [Trifluperidol hydrochloride], the results for the cell number with HCC1569 [1] and in the test on TDF [2] were 101 and 111, respectively. In addition, the H1.0 immunofluorescence intensity in the test on TDF [3] was 98.4 (inactive); with HCC1569 [4] it was 105 (inactive).
On to `O=c1oc2cc(O)ccc2c2oc3cc(O)ccc3c12` [Coumestrol], for which the cell number came to 99.9 in the test on HCC1569 [1] and 91.8 with TDF [2]. The H1.0 immunofluorescence intensity is 97.6 (inactive) with TDF [3] and 94.6 (inactive) in the test on HCC1569 [4].
